“And” between values parts separate entries of the source, which are not always exact repeats. Identical values can stand only once. Results filed as inconclusive are left out. The source made the active and inactive calls. The calls were made as follows, unless noted: active = hit-call score of the fitted dose curve at least 0.9, where 1 is the maximum; inconclusive = response in the unintended direction; inactive = score below 0.9.
Assays:
[1] = target: Peroxisome proliferator-activated receptor gamma (Homo sapiens) (UniProt P37231); assay: OT_PPARg_PPARgSRC1_0480: Odyssey Thera (OT) 8-hour Protein-Complementation Assay for Peroxisome Proliferator-activated Receptor Gamma / SRC-1 Co-activator (AID 2283387);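 also: nuclear to cytoplasmic split Venus YFP fluorescence ratio reporting PPARg SRC-1 interaction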
How it was run: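 Split-YFP (IFP1/IFP2) PPARg/SRC-1 reporter, HEK293T, 37 °C, 5% CO2; 8 h compound; formaldehyde fix + Draq5; high-content imaging, N/C ratio, ≥350 cells/image, positive direction vs DMSO.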

[2] = target: Peroxisome proliferator-activated receptor gamma (Homo sapiens) (UniProt P37231); assay: OT_PPARg_PPARgSRC1_1440: Odyssey Thera (OT) 24-hour Protein-Complementation Assay for Peroxisome Proliferator-activated Receptor Gamma/ SRC-1 Co-activator (AID 2283388);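 also: nuclear to cytoplasmic ratio of reconstituted Venus YFP fluorescence in fixed imaged cells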
How it was run: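 Protein-fragment complementation between PPARg and coactivator SRC-1 was measured by fluorescence imaging in transiently transfected HEK293T cells after 24 h treatment. Signal was quantified as N/C ratio in the 488 nm channel, with DMSO as negative control.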

[3] = CEETOX_H295R_OHPREG: CeeTox H295R High-throughput Steroidogenesis Assay for OH-Pregnenolone (OHPREG) (AID 2283434; active = hit-call score of the fitted dose curve at least 0.9, where 1 is the maximum; inactive = score below 0.9); details: actives raise or lower the signal
How it was run: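 Human adrenal H295R cells were prestimulated 48 h with 10 uM forskolin, then exposed 48 h to chemical in 0.1% DMSO. Medium 17alpha-hydroxypregnenolone was quantified by HPLC-MS/MS after MTBE extraction; bidirectional fitting versus DMSO baseline.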

[4] = CEETOX_H295R_OHPROG: CeeTox H295R High-throughput Steroidogenesis Assay for OH-Progesterone (OHPROG) (AID 2283435; active = hit-call score of the fitted dose curve at least 0.9, where 1 is the maximum; inactive = score below 0.9); details: actives raise or lower the signal
How it was run: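 H295R adrenal cells prestimulated 48 h with 10 uM forskolin, then exposed 48 h to chemical (0.1% DMSO final). 17alpha-hydroxyprogesterone in medium quantified by HPLC-MS/MS; bidirectional fit versus DMSO, with MTT viability measured in the same wells.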

[5] = CEETOX_H295R_ANDR: CeeTox H295R High-throughput Steroidogenesis Assay for Androstenedione (ANDR) (AID 2283436; active = hit-call score of the fitted dose curve at least 0.9, where 1 is the maximum; inactive = score below 0.9); details: actives raise or lower the signal
How it was run: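 H295R human adrenal cells (passages ≤10) were exposed to test chemicals for 48 h; androstenedione in medium was MTBE-extracted and quantified by HPLC-MS/MS against a 7-point standard curve. Bidirectional fitting used DMSO as baseline.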

[6] = CEETOX_H295R_CORTIC: CeeTox H295R High-throughput Steroidogenesis Assay for Corticosterone (CORTIC) (AID 2283437; active = hit-call score of the fitted dose curve at least 0.9, where 1 is the maximum; inactive = score below 0.9;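 also: corticosterone secreted into medium quantified by mass spectrometry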); details: actives raise or lower the signal
How it was run: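 H295R cells were prestimulated 48 h with 10 uM forskolin, then exposed 48 h to test chemical in 0.1% DMSO. Medium corticosterone was MTBE-extracted and quantified by HPLC-MS/MS; bidirectional fit versus DMSO baseline.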

[7] = CEETOX_H295R_CORTISOL: CeeTox H295R High-throughput Steroidogenesis Assay for Cortisol (AID 2283438; active = hit-call score of the fitted dose curve at least 0.9, where 1 is the maximum; inactive = score below 0.9;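 also: cortisol secreted into medium quantified by LC-MS/MS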); details: actives raise or lower the signal
How it was run: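 Forskolin-primed H295R cells (10 uM, 48 h) treated 48 h with test chemical in 0.1% DMSO. Cortisol in medium quantified by MTBE extraction and HPLC-MS/MS; bidirectional fit vs DMSO, MTT viability in same wells.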

[8] = CEETOX_H295R_DOC: CeeTox H295R High-throughput Steroidogenesis Assay for DOC (AID 2283439; active = hit-call score of the fitted dose curve at least 0.9, where 1 is the maximum; inactive = score below 0.9); details: actives raise or lower the signal
How it was run: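 H295R cells prestimulated 48 h with 10 uM forskolin, then exposed 48 h to test chemical (0.1% DMSO final). Medium 11-deoxycorticosterone measured by HPLC-MS/MS after MTBE extraction; bidirectional fit vs DMSO, viability checked by MTT in same wells.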

[9] = CEETOX_H295R_ESTRADIOL: CeeTox H295R High-throughput Steroidogenesis Assay for Estradiol (AID 2283440; active = hit-call score of the fitted dose curve at least 0.9, where 1 is the maximum; inactive = score below 0.9;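 also: estradiol secreted into medium quantified by LC-MS/MS after dansyl derivatisation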); details: actives raise or lower the signal
Protocol: CEETOX_H295R is a cell-based, multiplexed-readout assay that uses H295R, a human adrenal gland cell line, with measurements taken at 48 hours after chemical dosing in a 96-well plate.CEETOX_H295R_ESTRADIOL is one of 23 assay component(s) measured or calculated from the CEETOX_H295R assay. It is designed to make measurements of hormone induction, a form of inducible reporter, as detected with absorbance signals by HPLC-MS-MS technology.Data from the assay component CEETOX_H295R_ESTRADIOL was analyzed into 1 assay endpoint. This assay endpoint, CEETOX_H295R_ESTRADIOL, was analyzed with bidirectional fitting relative to DMSO as the negative control and baseline of activity. […] To generalize the intended target to other relatable targets, this assay endpoint is annotated to the steroid hormone intended target family, where the subfamily is estrogens.
Cell culture and media preparation procedures were conducted in accordance with OECD Test No. 456 guidelines, with minor modifications. H295R cells (ATCC CRL-2128) were expanded for 5 passages and frozen in batches in liquid nitrogen. Prior to the steroidogenesis assay, H295R cells were thawed and passed at least 4 times. The maximum passage was 10. Cells were maintained in a 1:1 mixture of DMEM/F12 supplemented with 5ml/L ITS+ Premix (BD Bioscience) and 12.5 ml/L Nu-Serum (BD Bioscience). After seeding cells into 96-well plates at 50-60% confluency, cells were allowed to adhere overnight. Prior to chemical testing, culture medium was replaced with 175 uL medium containing 10 uM forskolin to stimulate steroidogenesis for 48 hours. Following prestimulation, forskolin medium was replaced with medium containing test chemical solubilized in DMSO (ensuring a final concentration of 0.1% DMSO). Test chemicals were incubated for 48 hours, then the medium was removed and split into 2 vials containing approximately 75uL each, and stored at -80 C prior to hormone analysis. For steroid quantification, media samples were shipped to OpAns, LLC (Durham, NC) on dry ice, and samples were thawed to room temperature prior to liquid-liquid extraction. Steroid hormones were extracted from media samples using methyl tertbutyl ether (MTBE). […] Steroid hormones were separated by HPLC, eluted using a reverse phase C18 gradient with electrospray positive ionization, followed by quantification by tandem mass spectrometry (MS/MS). Data were acquired on a MassHunter Workstation Acquisition version B03.01 (Agilent Technologies, Inc.) and processed using MassHunter Quantitative Analysis for QQQ. Accuracy was determined for each hormone analyte from 3 standards to determine upper and lower limits of quantification (ULOQ and LLOQ, respectively) using a 7-point standard curve. Precision and accuracy of the extraction and quantification methods were calculated as the percent relative standard deviation (%RSD) of the spiked standards and percent spiked standard recovered, respectively. […] Test medium was removed following chemical exposure, and cell viability was evaluated in the same wells by MTT. […] Absorbance was read at 570 and 650nm using a Packard Fusion microplate reader. Background correction of absorbance units was used to determine percent change relative to controls. […] When a test chemical reduced cell viability to 20% - 70%, the test chemical was diluted 10-fold and re-evaluated, but if cell viability was <20%, then the test chemical was diluted 100-fold and re-evaluated. […]

[10] = CEETOX_H295R_ESTRONE: CeeTox H295R High-throughput Steroidogenesis Assay for Estrone (AID 2283441; active = hit-call score of the fitted dose curve at least 0.9, where 1 is the maximum; inactive = score below 0.9;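 also: estrone secreted into medium measured by LC-MS/MS after dansyl derivatization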); details: actives raise or lower the signal
Protocol: CEETOX_H295R is a cell-based, multiplexed-readout assay that uses H295R, a human adrenal gland cell line, with measurements taken at 48 hours after chemical dosing in a 96-well plate.CEETOX_H295R_ESTRONE is one of 23 assay component(s) measured or calculated from the CEETOX_H295R assay. It is designed to make measurements of hormone induction, a form of inducible reporter, as detected with absorbance signals by HPLC-MS-MS technology.Data from the assay component CEETOX_H295R_ESTRONE was analyzed into 1 assay endpoint. This assay endpoint, CEETOX_H295R_ESTRONE, was analyzed with bidirectional fitting relative to DMSO as the negative control and baseline of activity. Using a type of inducible reporter, gain or loss-of-signal activity using HPLC-MS-MS was used to understand synthesis of Estrone in H295R cell line at 48hr of chemical exposure. To generalize the intended target to other relatable targets, this assay endpoint is annotated to the steroid hormone intended target family, where the subfamily is estrogens.
Cell culture and media preparation procedures were conducted in accordance with OECD Test No. 456 guidelines, with minor modifications. H295R cells (ATCC CRL-2128) were expanded for 5 passages and frozen in batches in liquid nitrogen. Prior to the steroidogenesis assay, H295R cells were thawed and passed at least 4 times. The maximum passage was 10. […] After seeding cells into 96-well plates at 50-60% confluency, cells were allowed to adhere overnight. Prior to chemical testing, culture medium was replaced with 175 uL medium containing 10 uM forskolin to stimulate steroidogenesis for 48 hours. Following prestimulation, forskolin medium was replaced with medium containing test chemical solubilized in DMSO (ensuring a final concentration of 0.1% DMSO). Test chemicals were incubated for 48 hours, then the medium was removed and split into 2 vials containing approximately 75uL each, and stored at -80 C prior to hormone analysis. For steroid quantification, media samples were shipped to OpAns, LLC (Durham, NC) on dry ice, and samples were thawed to room temperature prior to liquid-liquid extraction. Steroid hormones were extracted from media samples using methyl tertbutyl ether (MTBE). […] Steroid hormones were separated by HPLC, eluted using a reverse phase C18 gradient with electrospray positive ionization, followed by quantification by tandem mass spectrometry (MS/MS). Data were acquired on a MassHunter Workstation Acquisition version B03.01 (Agilent Technologies, Inc.) and processed using MassHunter Quantitative Analysis for QQQ. Accuracy was determined for each hormone analyte from 3 standards to determine upper and lower limits of quantification (ULOQ and LLOQ, respectively) using a 7-point standard curve. Precision and accuracy of the extraction and quantification methods were calculated as the percent relative standard deviation (%RSD) of the spiked standards and percent spiked standard recovered, respectively. The goal was to achieve 100% accuracy (i.e., recover all spiked-in standard at quantification with minimal loss during run time) and good precision (i.e., have %RSD <15% to ensure reproducibility). Test medium was removed following chemical exposure, and cell viability was evaluated in the same wells by MTT. […] Absorbance was read at 570 and 650nm using a Packard Fusion microplate reader. Background correction of absorbance units was used to determine percent change relative to controls. […]

Measured: AC50

Peroxisome proliferator-activated receptor gamma (Homo sapiens), sequence (P37231 whole entry, looked up, the tested form may be a part): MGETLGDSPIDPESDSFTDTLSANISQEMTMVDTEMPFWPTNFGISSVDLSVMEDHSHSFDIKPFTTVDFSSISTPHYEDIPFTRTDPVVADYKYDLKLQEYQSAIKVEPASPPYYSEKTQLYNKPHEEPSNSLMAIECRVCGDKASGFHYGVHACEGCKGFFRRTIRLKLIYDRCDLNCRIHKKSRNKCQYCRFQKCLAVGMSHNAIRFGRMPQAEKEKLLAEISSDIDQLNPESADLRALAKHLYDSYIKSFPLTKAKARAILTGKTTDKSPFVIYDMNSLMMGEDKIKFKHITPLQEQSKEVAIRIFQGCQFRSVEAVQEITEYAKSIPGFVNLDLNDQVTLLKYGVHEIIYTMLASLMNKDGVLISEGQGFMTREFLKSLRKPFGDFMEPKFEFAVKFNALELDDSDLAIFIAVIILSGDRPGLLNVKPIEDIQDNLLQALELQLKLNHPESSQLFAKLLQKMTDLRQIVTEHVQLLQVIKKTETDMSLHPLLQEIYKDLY

CC(C)N(Cc1ccccc1)C(=O)C(C)(C)C
inactive: [1] | [2] | [3] | [4] | [5]

CO[C@@H]1[C@H](OC(=O)NC(=O)CCl)CC[C@]2(CO2)[C@H]1[C@@]1(C)O[C@@H]1CC=C(C)C
inactive: [1] | [2]

Nc1ccc(Cc2ccc(N)cc2)cc1
inactive: [1] | [2] | [6]
active: [3] 4.31 µM | [4] 4.68 µM | [7] 24 µM | [8] 65.5 µM

O=[N+]([O-])c1ccc(Oc2ccc(Cl)cc2Cl)cc1
inactive: [1] | [2] | [3] | [4] | [6] | [8]

Cc1cccc(N)c1N
active: [1] 31.9 µM and 66.9 µM | [3] 27 µM | [4] 18.5 µM
inactive: [2] | [6] | [7] | [8]

Cc1cc(N=Nc2ccccc2C)ccc1N
active: [4] 1.79 µM | [6] 2.24 µM
not listed: [9] | [10]
inactive: all other assays above

C=CCc1ccc2c(c1)OCO2
inactive: [1] | [2]

Nc1ccc(Oc2ccc(N)cc2)cc1
active: [3] 5.04 µM | [6] 0.493 µM | [7] 26.9 µM | [8] 1.21 µM
inactive: [1] | [2] | [4]

O=[N+]([O-])C(Br)(CO)CO
inactive: [1] | [2]

Nc1ccc([N+](=O)[O-])cc1
inactive: [1] | [2]

CC(C)(C)C(O)(CCc1ccc(Cl)cc1)Cn1cncn1 (configuration not stated)
active: [3] 0.503 µM | [4] 0.552 µM | [7] 5.75 µM | [8] 0.26 µM
inactive: [1] | [2] | [6]

Cn1cc(-c2ccccc2)c(=O)c(-c2cccc(C(F)(F)F)c2)c1
not listed: [5] | [9] | [10]
inactive: all other assays above

c1ccc(N=Nc2ccccc2)cc1
inactive: [1] | [2] | [3] | [4] | [6] | [7]

OCCCl
inactive: [1] | [2]

O=P(OCCCl)(OCCCl)OCCCl
not listed: [5] | [9] | [10]
inactive: all other assays above

CCC(C)c1ccc(O)cc1 (configuration not stated)
active: [4] 22.5 µM
inactive: [3] | [6] | [7] | [8]

Oc1ccc2ccc3cccc4ccc1c2c34
active: [3] 25 µM | [6] 25.5 µM | [7] 35.7 µM | [8] 12.9 µM
inactive: [4]

CCCCCOC(=O)c1ccccc1C(=O)OCCCCC
not listed: [5] | [7]
inactive: all other assays above

O=C(N[C@H](c1ccccc1)[C@@H]1CN2CCC1CC2)c1c(Cl)ccc(C(F)(F)F)c1Cl
inactive: [1] | [2]

Cc1ccc(N=C=O)cc1N=C=O
not listed: [5] | [9] | [10]
inactive: all other assays above

C[C@]12C=CC3=C4CCC(=O)C=C4CC[C@H]3[C@@H]1CC[C@@H]2O
inactive: [1] | [2]
active: [3] 13.2 µM | [5] 90.1 µM

CC(C)(O)c1cnn2c(-c3ccc(F)c(-c4c(F)cccc4C#N)c3)cnc2n1
active: [1] 92.9 µM and 93.2 µM | [2] 92.9 µM and 79.4 µM | [4] 0.408 µM
not listed: [9] | [10]
inactive: all other assays above

OCCOCCO
inactive: [1] | [2]

N#CC(Br)(Br)C(N)=O
inactive: [1] | [2] | [3] | [4]

Source: PubChem BioAssay (EPA / NIEHS)
